# Laboratory results from PubChem BioAssay (NCI).
# About 83,000 compounds went through this panel and 20% of them were active in at least one assay; those are over-represented in the sample as a whole.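 How to read the values: 0–100, growth inhibition (40 = 60% inhibited); 0, no net growth; -100 to 0, cell death (-40 = 40% of starting cells died; -100 = all dead).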 A number with no mark means an inactive call. Active and inactive are the calls of the source. Rule for the calls: active = growth percent below 10; inactive = the rest.
# System: RXF 393 renal
# Experiment: NCI-60 one-dose screen, 48 h (100 = growth as untreated, 0 = no growth, -100 = all killed)
# Details: 10 µM
row,Compound,growth
1,CCNCCCCNCCCCNCCCCNCCCCNCC,81.7%
2,CC1=CC(C)(C)NC(=S)N1c1ccc(S(=O)(=O)O)c2cccc(S(=O)(=O)O)c12,107%
3,O=c1[nH]cc(Cl)cc1O,107%
4,CC(C)=NNc1ccc([N+](=O)[O-])cc1[N+](=O)[O-],109%
5,CC1CC(O)CC(C)(C)C1 (stereo unspecified),115%
6,CCOC(=O)CNN,108%
7,CCOC(=O)c1ccc(NC(=S)P(=O)(c2ccccc2)c2ccccc2)cc1,120%
8,O=C(Nc1cccc(NC(=O)Nc2cc(C(F)(F)F)ccc2Cl)c1)Nc1cc(C(F)(F)F)ccc1Cl,32%
9,COc1cc(-c2ccc(NC(=O)NC3CC3)c(OC)c2)ccc1NC(=O)NC1CC1,73%
10,Oc1ccc2c(c1)OCC1(O)Cc3cc(O)c(O)cc3C21 (stereo unspecified),89.1%
11,COc1ccc(Oc2c(I)cc(CC(NC(C)=O)C(=O)O)cc2I)cc1 (stereo unspecified),88.6%
12,CCCCC/C=N/Nc1nc(C)cc(=O)[nH]1,105%
13,CN(C)C(C)(C)CC(C)(C)C,103%
14,CN(C)C(=O)Oc1cccc([N+](C)(C)C)c1,114%
15,CC12CC3CC1C(C(=O)O2)C3C(=O)O (stereo unspecified),109%
16,CCN(CC)c1ccc2nc3ccc(=[N+](CC)CC)cc-3oc2c1,53.1%
17,O=C(NC1CCCCC1)OCc1c(COC(=O)NC2CCCCC2)c(-c2ccc(Cl)c(Cl)c2)n2c1CCC2,-13.6% (active)
18,N#CCCN(CCCN1CCOCC1)CN1C(=O)c2ccccc2C1=O,98%

# System: SF-268 CNS
# Experiment: as above
# Details: 10 µM
row,Compound,growth [%]
1,CC(=O)OC1CC2C(C)(C)OC3CC(=O)OCC32C2CCC3(C)C(=CCC3c3ccoc3)C12C (stereo unspecified),98.6
2,CCC(O)CC(CC)CO (stereo unspecified),113
3,CC(=Nc1ccccc1)C1=C(O)C(Cc2cccc(F)c2)NC1=O (stereo unspecified),31.1
4,Cc1c(O)cccc1O,112
5,CC1CCCCN1C(=S)Nc1ccc(S(=O)(=O)N2CCCCC2)cc1 (stereo unspecified),97.2
6,C=C1CC/C=C(\C)C(=O)C[C@@H]2[C@@H]1CC2(C)C,99.5
7,N#C/C(=C\c1cc(O)c(O)c(O)c1)C(N)=O,107
8,C#CCSc1nnnn1-c1ccc(Br)c(C)c1,99.2
9,Brc1cnc2ccccc2c1,97.2
10,O=C1C=C(O)C(=O)C=C1O,101
11,COC(=O)Nc1nc2ccc(C(=O)c3ccc(F)cc3)cc2[nH]1,22.6
12,CCOC(=O)C1=C(C)NC(=O)NC1c1cccs1 (stereo unspecified),108
13,CCOC(=O)Nc1cc2c(c(N)n1)N=C(c1ccccc1)CO2,38.4
14,COC(=O)c1cccnc1,95.4
15,O=[N+]([O-])c1cccc(C(F)(F)F)c1,102
16,CC(=O)Cc1ccc(-c2ccccc2)cc1,98
17,Cc1ccc(C(=O)NC2c3ccccc3Oc3ccccc32)cc1,64.1
18,CC1(c2ccccc2)NC(=O)NC1=O (stereo unspecified),106
19,COc1cc2c3c(n(C)c(=O)c2cc1OC)-c1cc2c(cc1C3=O)OCO2,59.3

row,Compound,growth [%]
1,O=[N+]([O-])c1ccc(-c2ncc(-c3ccc(Br)cc3)o2)cc1,107
2,CCNCCCCNCCCCNCCCCNCCCCNCC,138
3,CC1=CC(C)(C)NC(=S)N1c1ccc(S(=O)(=O)O)c2cccc(S(=O)(=O)O)c12,104
4,O=c1[nH]cc(Cl)cc1O,79
5,CC(C)=NNc1ccc([N+](=O)[O-])cc1[N+](=O)[O-],85.1
6,CC1CC(O)CC(C)(C)C1 (stereo unspecified),91.9
7,CCOC(=O)CNN,103
8,CCOC(=O)c1ccc(NC(=S)P(=O)(c2ccccc2)c2ccccc2)cc1,94.5
9,O=C(Nc1cccc(NC(=O)Nc2cc(C(F)(F)F)ccc2Cl)c1)Nc1cc(C(F)(F)F)ccc1Cl,48.5
10,COc1cc(-c2ccc(NC(=O)NC3CC3)c(OC)c2)ccc1NC(=O)NC1CC1,62.8
11,Oc1ccc2c(c1)OCC1(O)Cc3cc(O)c(O)cc3C21 (stereo unspecified),96.8
12,COc1ccc(Oc2c(I)cc(CC(NC(C)=O)C(=O)O)cc2I)cc1 (stereo unspecified),91.7
13,CCCCC/C=N/Nc1nc(C)cc(=O)[nH]1,107
14,CN(C)C(C)(C)CC(C)(C)C,103
15,CN(C)C(=O)Oc1cccc([N+](C)(C)C)c1,106
16,CC12CC3CC1C(C(=O)O2)C3C(=O)O (stereo unspecified),99.2
17,CCN(CC)c1ccc2nc3ccc(=[N+](CC)CC)cc-3oc2c1,13.9
18,O=C(NC1CCCCC1)OCc1c(COC(=O)NC2CCCCC2)c(-c2ccc(Cl)c(Cl)c2)n2c1CCC2,29.2
19,N#CCCN(CCCN1CCOCC1)CN1C(=O)c2ccccc2C1=O,115
